Here are results for 40 molecules from PubChem BioAssay (NCATS).

Records with an inconclusive call do not appear. Where a call stands in place of a potency, no number is given. Activity calls are given as the source filed them. Calls follow the shape of the dose curve; as a rule, active = well fitted activation curve with a large enough effect; inconclusive = small, poorly fitted or top-dose-only effect; inactive = flat fitted curve, though single readings scatter.

The test in a line: HEK293 24hr Apoptosis Induction qHTS against the NCATS CANVASS Library (AID 1347359). The note with it: HEK293 caspase-3/7 activation, Caspase-Glo luminescence; series mostly up to 46.1 µM. The source says:
Natural products and their derivatives continue to be wellsprings of nascent therapeutic potential. However, many laboratories have limited resources for biological evaluation, leaving their previously isolated or synthesized compounds largely or completely untested. To address this issue, the Canvass library of natural products was assembled (https://tripod.nih.gov/canvass), in collaboration with academic and industry researchers, for quantitative high-throughput screening (qHTS) across a diverse set of cell-based and biochemical assays. The pure (>85% purity by liquid chromatography/mass spectrometry [LC/MS]) Canvass library of 346 natural products were submitted by 45 academic laboratories and companies around the world. We collected pure natural products to circumvent deconvolution and structure elucidation due to time and resource limitations. The library was formatted into 1536-well plates and evaluated in 50 qHTS (in an 11-pnt concentration series) bioassays with broad scope of disease-relevant mechanisms. The resulting data set from 50 different assays was then systematically analyzed to identify overall trends and specific natural products with interesting biological activities. Reported herein are the results of each individual qHTS and their corresponding assay protocol. The Caspase-Glo (R) (Promega) is a homogeneous, luminescent assay that measures caspase activity. The detection substrate contains tetrapeptide sequence DEVD in an "add-mix-measure" format. The reagent generates a luminescent signal produced by a thermostable luciferase. The luminescence is proportional to the amount of caspase activity in the assay reaction. National Center for Advancing Translational Sciences (NCATS), Rockville, MD National Institute of Health (NIH), Bethesda, Maryland
Cancer Cell Apoptosis Assay 1. In a 1536 well, white solid bottom tissue culture plates (Corning 7494), HEK293 cancer cells in DMEM + 10% FBS + 1% P/S media were dispensed in each well at a final concentration of 500 cells / well (5uL volume) using the Multidrop Combi (Thermo Fisher Scientific) dispenser. 2. Compounds were pin transferred (~23nL volume) via Wako Pin-tool (Wako Automation, Richmond VA) equipped with a 1536 pin head. The assay plates were treated with compounds in a concentration series with a final concentration range of […] to 103uM. 3. Doxorubicin was used as a control in a 16pnt titration (1mM; 1:2 dilution; 16-points; n = 2; column 3, rows 1 - 32) and was pin transferred via Wako Pin-tool equipped with a 1536 pin head. The final concentration range of doxorubicin is 0.1nM - 4uM. 4. The assay plates were incubated for 24 hours at 37 degrees C/5% CO2/95% Rh. 5. 3uL Caspase-Glo 3/7 (R) (Promega) detection reagent was then added to the assay plates (columns 2 - 48, rows 1 - 32) and incubated at room temperature, covered from light, for 15 min. 6. Luminescence signal was acquired via the ViewLux plate reader (PerkinElmer) using a clear filter, 20 second exposure and 2x binning settings.
A general note: In qHTS, concentration-response curves come from the screen itself.
For `C=C1CCC2C(C)(C(=O)O)CCC(CC/C(C)=C/C(=O)NC(CCC(N)=O)C(=O)O)[C@@]2(C)C1` (stereo not given in full), the Potency result is “inactive”.

In the case of `O=Cc1ccc2n1C[C@]1(C[C@H](O)[C@@H](CO)O1)OC2`, the Potency entry is “inactive”.

As for `C[C@H](c1cnc(N)[nH]1)c1ccc(O)c2[nH]cc(-c3cnc(-c4c[nH]c5ccccc45)c(=O)[nH]3)c12`, the Potency result was “inactive”.

For the molecule `C=C1C[C@H]2O[C@@H]3[C@@H]4[C@H](CC[C@@](C)(O)[C@@H]42)[C@H](C)COC3(C)[C@@H](OC(=O)CCCCCCC)CC1=O` (stereo not given in full), the Potency entry was “inactive”.

For `COc1ccc(-c2oc3cc(OC)cc(OC)c3c(=O)c2O)cc1`, the Potency result was “inactive”.

On to `CC[C@@H]1[C@H](C)[C@H](c2cc(OC)c(OC)cc2OC)[C@@H](C)[C@H](c2cc(OC)c(OC)cc2OC)[C@]12C=C(OC)C(=O)C=C2OC`, for which the Potency result was “inactive”.

On to `C=C[C@](Cl)(CBr)CCC=C(C)C`, for which the Potency result is “inactive”.

As for `C=CC(CCCCC)C1C(=O)NC(=O)C1C(=O)C1C2C(C)CC(C(=O)O)CC2CC1(O)C(=O)/C=C/C` (stereo not given), the Potency entry is “inactive”.

Take `C/C=C/c1cc2c(c(=O)o1)C(=O)[C@@H](O)[C@H](C)O2`: the Potency result is “inactive”.

For the molecule `COc1cc2c(cc1OC)[C@@H](c1ccc3c(c1)OCO3)C(C)C(C)C2=O` (stereo not given in full), the Potency result was “inactive”.

Regarding `O=C1CC2OCC=C3CN4C5CC3C2[C@@H]2N1c1ccccc1[C@]52C[C@@H]4C1=C[C@H]2C3CC4N(CC[C@@]45c4ccccc4N(C1=O)[C@@H]25)C/C3=C/CO` (stereo not given in full), the Potency result is “inactive”.

On to `CC1=C(C)C(=O)OC(C(C)C2(O)CCC3C4C5OC5C5(O)CC=CC(=O)C5(C)C4CCC32C)C1` (stereo not given), for which the Potency result is “inactive”.

Take `CC(C)C[C@@H]1c2c(O)c(C=O)c(O)c(C=O)c2O[C@]2(C)C=C[C@@H](C(C)C)C[C@H]12`: the Potency result was “inactive”.

On to `CN1CCc2cc3c(c4c2C1(C)C(=O)c1cc(O)ccc1-4)OCO3` (stereo not given), for which the Potency entry was “inactive”.

In the case of `C/C(=C\[C@H](C)C(=O)C[C@H](O)CC1CC(=O)NC(=O)C1)[C@@H]1OC(=O)CCCC/C=C/[C@@H](O)C[C@@H]1C`, the Potency entry is “inactive”.

Turning to `C=C(Cl)[C@](Cl)(CBr)CC[C@@H](Br)C(C)(C)Cl`, the Potency result was “inactive”.

For the molecule `Oc1ccc(C2Oc3cc(O)c4c(c3[C@@H]2c2cc(O)cc(O)c2)[C@H]2C(c3ccc(O)cc3)c3c(O)cc5c(c3[C@H]2C4c2ccc(O)cc2)[C@H](c2cc(O)cc(O)c2)C(c2ccc(O)cc2)O5)cc1` (stereo not given in full), the Potency result was “inactive”.

For `Cc1occ2c1C(=O)c1c(cc(O)c(O)c1O)C2=O`, the Potency entry was “inactive”.

As to `[C-]#[N+][C@@]12C(=O)[C@@H]3[C@@H](O[C@@]4(C(=O)N(C)c5cccc1c54)C3(C)C)C(=O)[C@@]2(C)C=C`, the Potency result was “inactive”.

For `COC12OC1(C13OC1(OC)C(=O)c1cc4cc(C)oc(=O)c4c(O)c1C3O)C(O)c1c(cc3cc(C)oc(=O)c3c1O)C2=O` (stereo not given), the Potency entry was “inactive”.

Regarding `C/C(=C\[C@H](C)C(=O)/C=C/CC1CC(=O)NC(=O)C1)[C@@H]1OC(=O)CCCC/C=C/[C@H](O)[C@@H](O)[C@@H]1C`, the Potency entry was “inactive”.

In the case of `C[C@]12CCC[C@](C)(C(=O)O)[C@@H]1CC[C@@]1(C)c3cocc3CC[C@H]21`, the Potency entry was “inactive”.

Turning to `CC(=O)N[C@H](C)c1nc(/C=C/C=C/C(=O)CC2CC(=O)CC[C@]2(C)O)cs1` (stereo not given in full), the Potency result was “inactive”.

On to `O=C1c2c(O)cc(O)cc2OC(c2ccc(O)cc2)C1O` (stereo not given), for which the Potency result is “inactive”.

Consider `CC(C)[C@@H]1CC(=O)c2coc3c2[C@H]1C[C@@H](C)C3=O`, for which the Potency result was “inactive”.

Consider `C/C=C/[C@H]1[C@H]2C(=O)c3c(O)c(C)c(O)c(C)c3[C@]1(C(=O)O)C(=O)C=C2C`, for which the Potency result is “inactive”.

On to `CC(C)=CCCC(C)(O)[C@H]1CC=C(C)C(O)C1` (stereo not given in full), for which the Potency entry was “inactive”.

Turning to `C=C1[C@@]2(C)CC3C4(C)CCC(O)C(C)(C)C4CCC3(C)[C@]1(C(=O)OC)C(=O)C(C)(O)C2=O` (stereo not given in full), the Potency result was “inactive”.

`CCC(=O)CCCCC[C@@H]1NC(=O)[C@H]2CCCCN2C(=O)[C@H](C(C)C)NC(=O)[C@H](Cc2cn(OC)c3ccccc23)NC1=O`: the Potency entry was “inactive”.

With `C/C1=C/[C@@H](C)[C@H](O)[C@@H](O)/C=C/CC/C=C/C(=O)O[C@@H]1[C@H](C)C(=O)CCCC1CC(=O)NC(=O)C1`, the Potency entry was “inactive”.

Consider `CN1C(=O)C(=O)N2C(=C[C@]3(c4c[nH]c5ccccc45)c4ccccc4N[C@H]23)C1=O`, for which the Potency entry was “inactive”.

On to `C/C=C1/C2=CCCN3C(=O)O[C@H]([C@H]1O)[C@H]23`, for which the Potency entry was “inactive”.

Regarding `C=C(C)CC[C@H](Cc1c(O)cc(O)c2c1O[C@H](c1ccc(O)cc1)CC2=O)C(=C)C`, the Potency result is “inactive”.

Regarding `CCCc1c2c([nH]c(=O)c1C)C(=O)c1[nH]c(=O)c(C)c(CCC)c1C2=O`, the Potency entry is “inactive”.

Consider `C[C@@]12C[C@@H](C[C@@H]3C(=O)O[C@@H](c4ccoc4)[C@H](OC(=O)c4ccccc4)[C@@H]31)OC2=O`, for which the Potency entry was “inactive”.

As for `CN1CC[C@]2(c3cccc4c3N[C@H]3N(C)CC[C@@]43[C@]34CCN(C)[C@H]3Nc3ccccc34)c3ccccc3N[C@H]12`, the Potency entry was “inactive”.

In the case of `O=C1CC(c2ccc(O)cc2)Oc2ccccc21` (stereo not given), the Potency result is “inactive”.

Turning to `C[n+]1cc2cc(C(N)=O)[nH]c3c(=N)c(Cl)c(N)c1c23`, the Potency result was “inactive”.

Consider `COc1cc2c(cc1OC)[C@@H](c1ccc3c(c1)OCO3)C(C)[C@@H](C)C2=O` (stereo not given in full), for which the Potency entry was “inactive”.

Take `Cc1cc(C)c(O)c(C(=O)CC2CC(=O)NC(=O)C2)c1`: the Potency entry was “inactive”.
